# Experimental data published in PubChem BioAssay.
# How the values were obtained:
# [1] = tested on: Human papillomavirus type 1a protein E7 (residues 44-93); test: small molecules binding HPV E7 44-93 – biochemical, small-molecule microarray, residues 44-93, 635 nm fluorescence, primary screen (AID 1108); settings: fluorescence 635 nm, higher = more signal;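 further: E7 fragment applied at 1 µg/mL in TBST for 1 h at 4 C; score combines spot fluorescence with its signal to noise ratio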
# [2] = hepatitis C replication reporter changes, two-sided – Huh7 cells, luciferase reporter, HCV replication inhibitor project, primary screen (AID 1109); settings: Huh7 HCV replicon luciferase reporter, 48 h; higher = more signal;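 further: huh7 hepatoma cells harbouring a luciferase neomycin HCV replicon reporter; luciferase luminescence as measure of HCV replicon replication; test concentration not given here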
# [3] = target: Left-right determination factor 2 (Homo sapiens) (UniProt O00292); test: small molecules binding LEFTY2 protein – biochemical, small-molecule microarray, 635 nm fluorescence scan, primary screen (AID 1110); settings: higher = more signal
# Left-right determination factor 2 (Homo sapiens), sequence (O00292 whole entry, looked up): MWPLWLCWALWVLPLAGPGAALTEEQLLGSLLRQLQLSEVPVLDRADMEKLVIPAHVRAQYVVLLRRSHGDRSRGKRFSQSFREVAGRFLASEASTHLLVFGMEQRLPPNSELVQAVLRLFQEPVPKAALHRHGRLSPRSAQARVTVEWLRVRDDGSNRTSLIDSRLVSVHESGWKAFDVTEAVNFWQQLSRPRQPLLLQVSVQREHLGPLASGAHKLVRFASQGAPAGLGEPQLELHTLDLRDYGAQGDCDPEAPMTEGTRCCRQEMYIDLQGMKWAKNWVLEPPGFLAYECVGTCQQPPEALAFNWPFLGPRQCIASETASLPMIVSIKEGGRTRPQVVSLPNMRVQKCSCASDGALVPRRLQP
# [4] = target: Calmodulin-1 (Homo sapiens) (UniProt P0DP23); test: small molecules binding calmodulin-1 with EGTA – biochemical, small-molecule microarray, Cy5-labelled CALM1, profiling panel (AID 1111); settings: Cy5-CALM1 binding fluorescence, higher = more signal;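 further: labelled calmodulin applied in Tris saline Tween buffer holding calcium plus EGTA and DTT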
# [5] = target: Calmodulin-1 (Homo sapiens) (UniProt P0DP23); test: small molecules binding Ca-loaded calmodulin-1 – biochemical, small-molecule microarray, Cy5-labelled CALM1, plus calcium, artefact control for SMM control-protein annotation, profiling panel (AID 1112); settings: Cy5-CALM1 binding fluorescence, higher = more signal;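 further: score merges spot fluorescence with signal to noise from triplicate slides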
# [6] = probe aWnt5a binding to arrayed compounds – biochemical, biotinylated probe, 635/667 nm fluorescence, primary screen (AID 1113); settings: small-molecule microarray, higher = more signal;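 further: score merges 667 nm fluorescence intensity with signal-to-noise per printed feature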
# [7] = probe aShh binding to arrayed compounds – biochemical, biotinylated probe, 635/667 nm fluorescence, primary screen (AID 1114); settings: small-molecule microarray, higher = more signal;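 further: probe is biotin-labelled aShh protein from a stem cell growth factor screen; measures binding of labelled protein to compounds printed on the slide; score merges feature fluorescence at 667 nm with signal-to-noise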
# [8] = probe aNog binding to arrayed compounds – biochemical, biotinylated probe, 635/667 nm fluorescence, primary screen (AID 1115); settings: small-molecule microarray, higher = more signal;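 further: probe is biotinylated aNog protein used at 0.15 µg/mL for 1 h at 4 C; z-score combines 667 nm fluorescence of each spot with its signal to noise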
# [9] = target: Torsin-1A-interacting protein 1 (Homo sapiens) (UniProt Q5JTV8); test: compound microarray binding of lysate hLAP1 – cell lysate, small-molecule microarray, COS7 lysate, 635/667 nm fluorescence, primary screen (AID 1116); settings: 635 nm fluorescence, higher = more signal
# Torsin-1A-interacting protein 1 (Homo sapiens), sequence (Q5JTV8 whole entry, looked up): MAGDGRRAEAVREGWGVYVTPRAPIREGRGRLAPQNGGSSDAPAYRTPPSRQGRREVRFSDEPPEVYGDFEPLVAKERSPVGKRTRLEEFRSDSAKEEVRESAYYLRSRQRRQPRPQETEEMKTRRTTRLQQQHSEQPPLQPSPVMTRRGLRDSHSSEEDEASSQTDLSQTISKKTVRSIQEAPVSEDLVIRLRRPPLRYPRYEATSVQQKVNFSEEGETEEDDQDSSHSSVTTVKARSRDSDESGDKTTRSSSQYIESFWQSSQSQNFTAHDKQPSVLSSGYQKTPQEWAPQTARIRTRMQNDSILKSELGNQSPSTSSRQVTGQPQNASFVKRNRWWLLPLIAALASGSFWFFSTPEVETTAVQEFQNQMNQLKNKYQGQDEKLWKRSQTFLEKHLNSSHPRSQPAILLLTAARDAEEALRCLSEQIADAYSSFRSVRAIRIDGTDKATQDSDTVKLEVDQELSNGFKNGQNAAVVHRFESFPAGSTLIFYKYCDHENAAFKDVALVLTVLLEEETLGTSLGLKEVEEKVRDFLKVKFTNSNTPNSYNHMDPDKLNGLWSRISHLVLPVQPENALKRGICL
# [10] = target: Alpha-bungarotoxin (Bungarus multicinctus) (UniProt P60615); test: compounds binding labelled alpha-BTX control protein – biochemical, small-molecule microarray, Alexa647 label, 635/667 nm fluorescence, artefact control for SMM control protein annotation, profiling panel (AID 1117); settings: alpha-BTX-A647 binding fluorescence, higher = more signal
# Alpha-bungarotoxin (Bungarus multicinctus), sequence (P60615 whole entry, looked up): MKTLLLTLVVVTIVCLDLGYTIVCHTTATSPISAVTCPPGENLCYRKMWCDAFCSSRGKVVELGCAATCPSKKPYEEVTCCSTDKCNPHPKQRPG
SMILES,composite z-score [1],z-score [2],composite z-score [3],composite z-score [4],composite z-score [5],composite z-score [6],composite z-score [7],composite z-score [8],composite z-score [9],composite z-score [10]
O=C1OCC=C[C@H]2OC34C=CCN(Cn5nnc6ccccc65)C(=O)[C@H]3N(CCCCCO)C(=O)[C@@H]4[C@@H]12 (stereo not given in full),-0.129,-0.0996,-1.3,-0.497,0.0598,0.184,-0.209,0.105,3.17,-0.464
NC(=O)[C@@H]1[C@H]2C(=O)O[C@H](c3ccccc3)[C@H](c3ccccc3)N2[C@H](c2ccc(O)cc2)[C@@]12C(=O)Nc1ccc(C#CC3=CCCCC3)cc12,1.42,-3.23,-0.585,0.573,0.199,0.065,1.78,1.01,0.453,0.334
COC(=O)C(CC#Cc1ccc2c(c1)[C@]1(C(=O)N2)[C@H](c2ccccc2OCCO)N2[C@H](c3ccccc3)[C@H](c3ccccc3)OC(=O)[C@H]2[C@@H]1C(N)=O)C(=O)OC,0.599,-2.95,-0.0862,1.33,0.116,0.349,0.679,2.29,1.21,2.45
O=C1NC(=O)C2C1C=CC(C(O)c1ccc(I)cc1)N2Nc1ccc(Cl)cc1Cl (stereo not given),1.36,-0.644,-0.562,1.84,0.99,-0.0236,-0.0056,1.66,1.05,1.1
NCCCCCNC(=O)[C@H]1C[C@H]2C(=O)N3CCC[C@H]3C(=O)N2[C@H]1c1ccc(O)cc1,1.39,-0.0865,0.84,1.99,1.13,0.212,0.264,1.19,1.07,1.1
COc1ccc([Si](C)(C)[C@@H]2[C@@H](CCn3cc(CCO)nn3)O[C@]3(C(=O)N(Cc4cccc(N5C(=O)c6cccc7cccc5c67)c4)c4ccccc43)[C@H]2C)cc1,1.37,-5.22,-0.0227,0.911,0.506,-0.0256,-0.0192,0.406,0.868,0.664
COC(=O)[C@]1(Cc2ccccc2)N=C(c2ccc(OCCCO)cc2)O[C@@H]1c1ccccc1N=[N+]=[N-],1.33,-3.25,0.123,0.39,0.245,-0.0236,-0.0709,-0.595,-0.279,0.0359
COC(=O)c1c2oc(c1C(=O)OC)C(=O)NC1(CCCCC1)c1cn(nn1)C[C@H](Cc1ccccc1)NC(=O)N[C@H](CO)CC2,0.973,-0.791,0.23,0.0166,-0.396,-0.0955,-0.237,-0.321,0.227,0.531
